# Source: PubChem BioAssay
# Rpn11 block: Rpn11 (PSMD14) deubiquitinase inhibitors, primary screen, biochemical, fluorescence polarization, uHTS; 26S proteasome non-ATPase regulatory subunit 14 (Homo sapiens), O00487; human 26S proteasome, Ub4-pepOG fluorescence polarization; 20S core pre-blocked with epoxomicin; calls only at 20 µM; actives 0.59% (n = 360,000); AID 588493, 2011;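 active means inhibition at 20 µM, scaled to each plate's controls, above about 33%, limit read from the data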
# Neddylation inh: inhibitors of cullin neddylation, primary screen, biochemical, TR-FRET, uHTS, NAE and Ubc12; NEDD8-conjugating enzyme Ubc12 (Homo sapiens) + NEDD8-activating enzyme E1 regulatory …; inhibition, % at 25 µM; actives 0.58% (n = 360,000); AID 651699, 2012; in the data active means inhibition above about 36%
# PKA-R1A act: activators of PKA-R1A holoenzyme, primary screen, biochemical, fluorescence polarization, Cy5-IP20, bovine R1A, mouse PKAc | PKA-R1A dissociation; scaled: DMSO 0%, 113 µM cGMP 100% | actives 0.083% (n = 340,000) | AID 504707, 2011 | activation, % at 11.4 µM;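 active means percent activation above the mean of all tested compounds plus 3 SD, cut at about 19% in these data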;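 further: higher means more PKAc released from R1A so a rise in polarization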
# PKA-R2B act: activators of PKA-R2B holoenzyme, primary screen, biochemical, fluorescence polarization, Cy5-IP20, human; cAMP-dependent protein kinase catalytic subunit beta (Homo sapiens) + cAMP-dependent …; PKA-R2B holoenzyme dissociation; R2B truncated from residue 108, S112A mutant; 0% DMSO only, 100% 113 µM cGMP; activation, % at 11.4 µM; actives 0.079% (n = 340,000); AID 504700, 2011;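 active means activation above a cutoff set at the mean over all compounds plus 3 SD, cut at about 18% in these data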;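 further: higher means more holoenzyme dissociation and a rise in polarization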
# * = called active by the depositor; i = inactive; · = no result given; + = active, no number. Compounds with a hit are over-represented: about 1.3% of the library has one in this group of screens.
SMILES,Rpn11 block,Neddylation inh,PKA-R1A act,PKA-R2B act
CN(C)c1ccc(C=c2c3ccccc3n3c2c2ccccc2[n+]3C)cc1,i,39*,-15,-18
COc1ccccc1NC(=O)CSc1ccc(-c2ccccn2)nn1,i,-3,2,3
O=C(c1ccc2nc(-c3ccccc3)c(-c3ccccc3)nc2c1)N1CCCCC1,i,24,3,0
Cc1ccc(C(=O)N/C(=C\c2ccc(-c3ccc(Br)cc3)o2)C(=O)NCCCN(C)C)cc1,i,50*,9,-7
CC(=O)Nc1sc(NC(=O)c2ccc(C)cc2)nc1-c1cccs1,i,33,-10,8
COc1ccc(C(CNC(=O)c2oc3ccc(OC)cc3c2C)N2CCCC2)cc1 (stereo not drawn),i,50*,1,-6
COc1ccc(CCNC(=O)COC(=O)/C=C/c2cc(OC)ccc2OC)cc1,i,49*,6,10
COc1ccc(-c2cc3ccccc3n2CC(O)CNC(CO)(CO)CO)cc1 (stereo not drawn),i,45*,1,6
CCCCN(C(=O)CSCC(=O)Nc1ccc(C)cc1)c1c(N)n(CCCC)c(=O)[nH]c1=O,i,9,-4,-2
CCc1ccccc1N(CC(=O)NCc1ccco1)C(=O)c1snc(C(N)=O)c1N,i,39*,1,-4
CCOC(=O)[C@]12CCCC=C1N(CCC1=CCCCC1)C(=O)[C@H](CC(=O)NCC1CCCCC1)C2,·,4,·,·
COc1cccc(/C=C2/Sc3ccc(C(=O)NCCN4CCCC4)cc3NC2=O)c1,i,9,4,0
COc1ccc(/C=C/C(=O)c2c(O)cc(C)oc2=O)c(OC)c1,+,9,-18,3
Cc1ccc(-n2nc3c(N4CCC(C(=O)NCc5cccc(F)c5)CC4)nnc(C)c3c2C)cc1,i,42*,-3,0
Nc1ccc(-c2cnc[nH]2)cc1[N+](=O)[O-],i,-44,12,1
CCN1C(=O)[C@H]2[C@@H](c3ccc(OC)cc3)N[C@]3(CCCN(Cc4ccc(OC)cc4)C3=O)[C@H]2C1=O,i,-7,14,-10
CCS(=O)(=O)c1ccc(N=Nc2ccc(O)c3ncccc23)c(OC)c1,+,-75,-1,1
CCCCN(C)CC(O)Cn1cc(/C=C/C(=O)c2ccc(C)cc2)c2ccccc21 (stereo not drawn),+,6,-6,0
CCCN(CCC)CCNC(=O)c1cc2c(=O)n(C)c3ccccc3c2n1C,i,44*,-6,-7
O=C(Nc1nc2ccc(F)cc2s1)c1cccc(S(=O)(=O)N2CCc3ccccc32)c1,i,-21,-8,-2
COc1ccc(-n2c(SCC(C)=O)nc3sc(C)c(C)c3c2=O)cc1,i,-14,-10,-4
CCCCC(CC)CN=C(N)NC(N)=NCCCCCCN=C(N)NC(N)=NCC(CC)CCCC (stereo not drawn),+,9,0,2
O=C(c1ccccc1)C(Nc1cccc([N+](=O)[O-])c1)c1ccccc1 (stereo not drawn),i,-20,15,7
COc1cc(C(=O)Nc2ccc3oc(-c4cccnc4)nc3c2)cc(OC)c1OC,i,26,-1,7
COc1ccc(N=c2oc3c(OC)cccc3cc2C(=O)NCc2ccco2)cc1OC,i,-18,5,-1
SMILES,Rpn11 block,Neddylation inh,PKA-R1A act,PKA-R2B act
COc1ccccc1-c1c(C)nn2c(N3CCC(C)CC3)cc(C)nc12,i,38*,-10,-19
CC1(C)Cc2c(C#N)c(NCC3CCCO3)nc(-c3ccco3)c2CO1 (stereo not drawn),i,49*,-5,-4
Cc1ccc(-c2csc(N3CCN(c4cc5c(cc4Cl)nc(-c4ccncc4)n5CCN4CCCCC4)CC3)n2)cc1,i,·,-11,3
COc1ccccc1NC(=O)c1sc2nc(-c3ccco3)ccc2c1N,+,·,7,3
COc1ccc(-c2n[nH]c(C(F)(F)F)c2-c2cc3ccccc3o2)c(O)c1,i,43*,1,-10
O=C(NNC(=O)c1ccccc1O)c1cccc(Br)c1,i,8,1,1
O=C(O)c1cccc(N/N=C/c2sc(N3CCOCC3)nc2-c2ccccc2)c1,i,41*,0,3
CC(=O)c1ccc(-c2ccc(C(=O)N(C)Cc3nc4ccccc4c(=O)[nH]3)o2)cc1,i,73*,-8,-9
